Mac1 fbg inh: CD11b/CD18-fibrinogen binding inhibition. P05107+P11215. inhibition, % at 10 µM. K562 CD11b/CD18 adhesion to fibrinogen, ATPlite luminescence; Mn2+ added to activate the integrin. AID 1497. hit rate 0.54% among 93,000;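 active means primary inhibition of 50% or more at 10 µM, then 40% or more on retest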
Ec RNAP inh: inhibitors of Escherichia coli RNA polymerase; E. coli RNA polymerase, fluorescence transcription assay; inhibition, %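 (tested at 10 µM)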; hit rate 0.2% among 62,000; in the data active means inhibition above about 20%;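 further: 0% = enzyme without compound and 100% = no enzyme blank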
PTK2B oligo ant: blocks oligomerization of human Pyk2 in cells; hit rate 0.83% among 99,000; Q293 cells, Pyk2 FERM NanoBiT luminescence; hits give low values; z-score (the deposit names both 25 µM and 10 µM);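 active means Z-score of -3 or lower, scaled per plate to the spread of control and sample wells; inactive means z-score above -3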;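 further: negative z-score means lost luminescence so less FERM oligomerization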
Target sequence (Q14289 whole entry, looked up): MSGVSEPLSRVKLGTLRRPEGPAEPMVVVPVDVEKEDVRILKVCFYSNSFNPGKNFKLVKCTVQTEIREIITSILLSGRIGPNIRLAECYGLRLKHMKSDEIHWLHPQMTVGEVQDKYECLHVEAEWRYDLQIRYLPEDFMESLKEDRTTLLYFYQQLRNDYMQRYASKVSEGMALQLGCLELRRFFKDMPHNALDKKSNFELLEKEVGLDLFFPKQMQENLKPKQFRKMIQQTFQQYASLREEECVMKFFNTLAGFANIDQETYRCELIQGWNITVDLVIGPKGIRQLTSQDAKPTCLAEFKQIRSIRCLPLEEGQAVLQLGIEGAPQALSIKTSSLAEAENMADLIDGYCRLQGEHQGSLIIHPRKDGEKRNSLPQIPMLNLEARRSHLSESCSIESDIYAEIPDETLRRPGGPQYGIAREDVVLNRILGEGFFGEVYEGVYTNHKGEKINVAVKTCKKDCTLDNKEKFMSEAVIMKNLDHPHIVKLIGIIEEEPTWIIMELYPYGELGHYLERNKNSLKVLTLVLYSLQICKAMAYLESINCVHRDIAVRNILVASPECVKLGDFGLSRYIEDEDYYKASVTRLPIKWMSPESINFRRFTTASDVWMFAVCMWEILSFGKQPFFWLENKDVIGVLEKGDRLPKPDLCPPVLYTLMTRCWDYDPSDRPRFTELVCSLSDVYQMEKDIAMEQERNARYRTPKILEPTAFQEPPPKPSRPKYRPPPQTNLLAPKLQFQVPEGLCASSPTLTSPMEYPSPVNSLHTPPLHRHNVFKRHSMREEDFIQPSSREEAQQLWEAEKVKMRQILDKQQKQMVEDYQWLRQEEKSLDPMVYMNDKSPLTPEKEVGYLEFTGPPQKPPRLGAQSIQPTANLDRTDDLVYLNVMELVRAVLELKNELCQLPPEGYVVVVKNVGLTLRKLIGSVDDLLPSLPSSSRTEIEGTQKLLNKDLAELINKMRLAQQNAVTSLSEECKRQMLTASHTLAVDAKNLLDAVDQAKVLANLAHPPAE
Cav3 T inh: inhibitors of human Cav3.2 T-type calcium channel | O95180 | Cav3.2-expressing cells, Fluo-4 calcium fluorescence FDSS; hits give low values | B-score at 10 µM | hit rate 4% among 100,000 | AID 449739;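 active means single-dose well whose peak fluorescence ratio is a statistical outlier from its plate by either plate-standardised score or position-corrected B-score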
CD11b adhes enh: increases human CD11b/CD18 adhesion to fibrinogen | P05107+P11215 | K562 CD11b/CD18 adhesion to fibrinogen, ATPlite luminescence | activation, % at 10 µM | hit rate 0.07% among 93,000 | AID 1499;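 active means 10 µM primary screen giving 50% or more activity, confirmed by 40% or more on retest at that dose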
An asterisk follows results filed as active. The list is not random: actives were taken first. Their share in the collection is about 4.2%.

How did c1ccc(CCSc2nccn2-c2ccccc2)cc1 do in these assays?
PTK2B oligo ant: -1.12; Cav3 T inh: -3.28

Results for O=C(Nc1nn(Cc2ccc(Cl)cc2)cc1Br)c1ccc(COc2ccccc2Cl)o1 ?
Mac1 fbg inh: 10.4; PTK2B oligo ant: -1.92; Cav3 T inh: -6.24*; CD11b adhes enh: 3.5

Results for CCn1c(SCC(=O)N2CCCc3ccccc32)nc2ccccc2c1=O ?
Mac1 fbg inh: 3.6; Ec RNAP inh: 4.3; PTK2B oligo ant: -1.6; Cav3 T inh: -6.86*; CD11b adhes enh: -3.3

What do the screens show for `COc1ccccc1NC(=S)NNC(=O)c1ccc(Cl)cc1Cl`?
PTK2B oligo ant: -0.1; Cav3 T inh: -2.88

What do the screens show for `COC(=O)C(NC(=O)c1ccc(C)cc1)(Nc1cccc(C)n1)C(F)(F)F` (configuration not stated)?
PTK2B oligo ant: -0.2; Cav3 T inh: -4.62*

What do the screens show for `CC(C)(C)NC(=O)C1Cc2ccccc2CN1C(=O)Nc1ccccc1Cl` (configuration not stated)?
PTK2B oligo ant: 0.14; Cav3 T inh: 1.01

What do the screens show for `CC(C)C(C)(C#N)NC(=O)CSc1nc2scc(-c3ccc(F)cc3)c2c(=O)n1Cc1ccccc1` (configuration not stated)?
Mac1 fbg inh: -17.2; CD11b adhes enh: 0.1

Results for CC(=O)c1cccc(NC(=O)COC(=O)[C@@H](NC(=O)OCc2ccccc2)C(C)C)c1 ?
Mac1 fbg inh: 6.1; CD11b adhes enh: 6.4

Results for COc1ccc(OCc2nnc3n2N=C(c2ccc(C)cc2)CS3)cc1 ?
Mac1 fbg inh: -0.4; Ec RNAP inh: 0.6; Cav3 T inh: -2.41; CD11b adhes enh: -0.5

What do the screens show for `C(=C\c1ccccc1)/CN1CCN(C(c2ccccc2)c2ccccc2)CC1`?
Ec RNAP inh: 5.1; Cav3 T inh: -0.951

How did COc1ccc(-c2nnc(NC(=O)c3ccc(S(=O)(=O)N4CCCc5ccccc54)cc3)o2)cc1 do in these assays?
Mac1 fbg inh: -7.6; Ec RNAP inh: 3.9; PTK2B oligo ant: -3.74*; CD11b adhes enh: 0.9

Results for Cc1ccc(NC(=O)c2c(-c3c(F)cccc3Cl)noc2C)cc1F ?
Mac1 fbg inh: -2.5; Ec RNAP inh: 5.2; PTK2B oligo ant: -1.1; Cav3 T inh: -8.29*; CD11b adhes enh: -1.5

How did CN(Cc1ccccc1)Cc1nc2c(c(=O)n(C)c(=O)n2C)n1Cc1ccc(Cl)cc1 do in these assays?
Ec RNAP inh: -14.0; PTK2B oligo ant: -1.15

Results for Cc1ccc(-c2nnn(CC(=O)N3CCCc4ccccc43)n2)cc1 ?
PTK2B oligo ant: -1.02; Cav3 T inh: -4.69*

How did CC1CCCN(Cc2cccc(Oc3ccccc3)c2)C1 (configuration not stated) do in these assays?
PTK2B oligo ant: 0.09; Cav3 T inh: 0.444

Results for Cc1c(NC(=O)c2cccc(-c3cc4ccccc4oc3=O)c2)cccc1-c1nc2ncccc2o1 ?
Mac1 fbg inh: -20.0; CD11b adhes enh: -2.8

How did CC1C/C(=C/c2cccn2C)C(=O)/C(=C/c2cccn2C)C1 (configuration not stated) do in these assays?
Mac1 fbg inh: 18.8; PTK2B oligo ant: 0.39; Cav3 T inh: -13.7*; CD11b adhes enh: -3.3

Results for COC(=O)[C@H](CCSC)NS(=O)(=O)c1ccccc1Br ?
Cav3 T inh: -0.337

Results for C#C[C@]1(O)CCC2C3CCC4=Cc5oncc5CC4(C)C3CCC21C (some centres not stated) ?
Cav3 T inh: -4.77*

What do the screens show for `CCOC(=O)C1=C(C)N2C(=C(C#N)[C@@H]1c1ccc(C(=O)OC)cc1)SC[C@@]2(O)C(C)(C)C`?
Mac1 fbg inh: 11.6; Ec RNAP inh: -0.5; PTK2B oligo ant: -1.27; Cav3 T inh: -5.78*; CD11b adhes enh: 0.8

What do the screens show for `CN(C)CC(C)(C)CNS(=O)(=O)c1ccc(Cl)c(Cl)c1`?
Mac1 fbg inh: 6.0; PTK2B oligo ant: -1.6; Cav3 T inh: 0.742; CD11b adhes enh: -0.7

Results for O=C(NCc1ccccc1)c1ccc(C(=O)N(C2CCCCC2)C2CCCCC2)cc1 ?
Mac1 fbg inh: -20.4; PTK2B oligo ant: -0.09; Cav3 T inh: -5.85*; CD11b adhes enh: 0.2

Results for CCCCN1CNC(=S)N(c2ccccc2OCC)C1 ?
Mac1 fbg inh: 3.2; PTK2B oligo ant: 0.52; CD11b adhes enh: 0.7

What do the screens show for `CCc1nc(C)cn1S(=O)(=O)c1cc(C)c(OC)cc1C`?
Mac1 fbg inh: -2.4; Ec RNAP inh: 8.4; Cav3 T inh: -3.84*; CD11b adhes enh: -10.5

How did O=C(CN1CCN(c2ccccn2)CC1)N1c2ccccc2Sc2ccc(C(F)(F)F)cc21 do in these assays?
Mac1 fbg inh: 21.6; Ec RNAP inh: 8.6; PTK2B oligo ant: 0.16; Cav3 T inh: -6.19*; CD11b adhes enh: -1.1

What do the screens show for `Cc1cccc2cc(CN(Cc3ccco3)C(=O)NC3CCCCC3)c(=O)[nH]c12`?
Mac1 fbg inh: -4.1; Ec RNAP inh: 1.9; PTK2B oligo ant: -1.61; Cav3 T inh: -2.57; CD11b adhes enh: -3.2

What do the screens show for `CCN(CC)S(=O)(=O)c1ccc(NS(=O)(=O)c2cccc(C)c2)cc1`?
Mac1 fbg inh: -5.2; Ec RNAP inh: 1.9; PTK2B oligo ant: -1.5; Cav3 T inh: -4.6*; CD11b adhes enh: -5.9

How did Cc1ccc(CN2CCN(Cc3ccccc3C(F)(F)F)CC2)cc1 do in these assays?
Mac1 fbg inh: 1.3; PTK2B oligo ant: 1.06; Cav3 T inh: -0.108; CD11b adhes enh: -2.7

Results for Fc1ccc(-n2nnc(-c3ccnc4ccccc34)n2)cc1 ?
Cav3 T inh: -0.0673

How did NCCCC[C@@H](C(=O)N1CCNCC1)n1cc([C@@H](N)CO)nn1 do in these assays?
Cav3 T inh: 0.341

Results for COc1ccccc1-c1nnc(NC(=O)c2ccc(S(=O)(=O)N(C)Cc3ccccc3)cc2)o1 ?
Ec RNAP inh: 10.1; Cav3 T inh: -5.77*

What do the screens show for `COc1ccc2noc3c2c1C(=O)c1ccccc1-3`?
Ec RNAP inh: 2.1

How did COc1cc(C(=O)NNC2=NC(C)(C)Cc3cc(C)c(C)cc32)cc(OC)c1OC do in these assays?
Mac1 fbg inh: -1.1; CD11b adhes enh: 1.6

What do the screens show for `Cn1c(=O)c2c(nc(NC3CCCCC3)n2CC(=O)C23CC4CC(CC(C4)C2)C3)n(C)c1=O`?
Ec RNAP inh: 1.7; PTK2B oligo ant: -1.09; Cav3 T inh: -5.84*

What do the screens show for `COc1ccc(OC)c([C@@H]2OCCC=C[C@H]2C)c1`?
Cav3 T inh: 1.83

What do the screens show for `Cc1ccc(C)c(N2CCN(C(c3ccc(N(C)C)cc3)c3nnnn3C(C)(C)C)CC2)c1` (configuration not stated)?
PTK2B oligo ant: -0.11; Cav3 T inh: -5.54*

How did Cc1ccc(-n2nc(C(=O)N/N=C/c3cccc(C(F)(F)F)c3)c3ccccc3c2=O)cc1C do in these assays?
Mac1 fbg inh: -7.6; Cav3 T inh: -0.442; CD11b adhes enh: 3.2
